Each structure is given as a SMILES string. In all, about 2,100 compounds went through this assay and about 940 (45%) were called active. Another 48% or so got no clear call; they are omitted. The set was probably picked from earlier hits. The list shows a part of the results. Unmarked numbers belong to inactive results. Calls follow the shape of the dose curve; as a rule, active = well fitted inhibition curve with a large enough effect; inconclusive = small, poorly fitted or top-dose-only effect; inactive = no such curve, though single readings can be large or run the other way.
Potency is read from the fitted curve at half-maximal effect.

A short description of this experiment: Confirmatory qHTS for Inhibitors of ATXN expression. Also: nearly all actives have a fitted effect of over 65% in size.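 As to activity change, negative = inhibition: 0% = DMSO vehicle wells and -100% = medium-only wells without cells.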 The conditions noted are these: ATXN2-luciferase reporter cells, luminescence, 24 h; series mostly up to 11.5 µM; activity change, negative = inhibition: at the top concentration. In a few lines:
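A titration, incubated 24 h with reporter cells expressing ATXN2-luciferase. Luminescence (SteadyGlo) gives ATXN2 expression, multiplexed GF-AFC fluorescence gives viability; normalised to DMSO and medium-only wells.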
In general terms: In qHTS, concentration-response curves come from the screen itself.
Take `NNC(=O)/C(=N/Nc1ccccc1)S(=O)(=O)c1ccc(Cl)cc1`: the Potency was 4.47 µM (active).

With `CCn1c(C)cc(C(=O)CN2C(=O)c3ccccc3S2(=O)=O)c1C`, the Potency is 1.26 µM (active).

For `CN1CCC(N(C)C(=O)c2ccc(Cl)c(S(=O)(=O)N3CCc4ccccc43)c2)CC1`, the “activity change, negative = inhibition” value was -26% [at 57.5 µM].

Regarding `OC(c1ccccc1)(c1nc(/C=C/c2ccc(C(F)(F)F)cc2)cs1)C(F)(F)F` (stereo not drawn), the Potency is 35.5 µM (active).

Consider `Cc1ccc(SCCC(=O)N/N=C/c2ccccc2O)cc1`, for which the Potency was 3.55 µM (active).

In the case of `O=C(CNc1ccccc1)N/N=C/c1c(O)ccc2ccccc12`, the Potency is 0.562 µM (active).

Take `CCN1CC2=C(OC(N)=C(C#N)C2c2cccs2)/C(=C\c2cccs2)C1` (stereo not drawn): the “activity change, negative = inhibition” value is -3.24%.

Regarding `CCN(CC)CCC(=O)Nc1cccc2c1C(=O)c1ccccc1C2=O`, the Potency was 1.58 µM (active).

With `CCc1cc(-c2nnn(CCC3COCCO3)c2CC)ccc1-c1cn(CCc2c[nH]c3ccccc23)nn1` (stereo not drawn), the Potency is 8.91 µM (active).

Turning to `O=C(CSCC(=O)Nc1ccccc1)N/N=C/c1c(O)ccc2ccccc12`, the Potency was 0.708 µM (active).

Take `COc1ccc(-c2nc(NC(=O)C3CC(=O)N(c4ccc5c(c4)OCCO5)C3)sc2C)cc1` (stereo not drawn): the Potency is 8.91 µM (active).

Turning to `CCN(CC)c1ccc(/C=N/NC(=O)Cc2cccs2)c(O)c1`, the Potency is 2.82 µM (active).

On to `Cc1ccc(C)c(S(=O)(=O)N2CCN(c3ncnc4sccc34)CC2)c1`, for which the Potency was 0.631 µM (active).

As to `Cc1ccc(-n2c(-c3ccccc3)c[n+]3c2CCc2ccccc2-3)c(C)c1`, the Potency was 0.794 µM (active).

Consider `CCOc1ccc(CCNC(=O)c2ccc(OCc3c(C)noc3C)cc2)cc1OCC`, for which the “activity change, negative = inhibition” value was -13.2%.

For `COc1ccc(/C=C/C(=O)Nc2cccc(S(=O)(=O)N3CCCC3)c2)cc1OC`, the “activity change, negative = inhibition” value was -15.2%.

Regarding `O=C(COc1ccc(F)cc1)N/N=C/c1cccc2cccnc12`, the Potency is 3.55 µM (active).

In the case of `Cc1cnc(NC(=O)CCCc2nc3ccccc3s2)s1`, the Potency is 1.41 µM (active).

Consider `O=C(CN1C(=O)c2ccccc2S1(=O)=O)N1CCc2ccccc21`, for which the Potency was 0.447 µM (active).

For the molecule `COC(=O)c1ccc(N2CCOCC2)c(NC(=O)Nc2cccc(OC)c2)c1`, the “activity change, negative = inhibition” value is -5.44%.

`O=c1cc(-c2cccnc2)oc2c1ccc1ccccc12`: the Potency is 3.55 µM (active).

As to `O=C(Oc1c(CN2CCOCC2)cc(Cl)c2cccnc12)c1ccccc1`, the Potency is 3.55 µM (active).

For the molecule `CCCc1nc(NC2CCCCC2)c(C#N)c2c1COC(C)(C)C2`, the “activity change, negative = inhibition” value is 4.81%.

For the molecule `Cn1c(-[n+]2c(-c3ccccc3)cc(-c3ccccc3)cc2-c2ccccc2)nc2c([N+](=O)[O-])cccc21`, the “activity change, negative = inhibition” value is -13.5%.

Turning to `OC[C@@H]1CN(Cc2ccc(-c3ccccc3)cc2)C[C@H](n2cnc3c(Nc4ccccc4)ncnc32)O1`, the Potency is 15.8 µM (active).

Take `COc1ccc(Cn2c(O)c(/C=N/NC(=O)c3cccnc3)c3ccccc3c2=O)cc1`: the Potency is 14.1 µM (active).

As for `CCCC/C(C)=N/NC(=O)c1cn(-c2ccccc2)nc1-c1ccccc1`, the “activity change, negative = inhibition” value is -12.8%.

In the case of `CC1=NN(c2nc3ccccc3[nH]2)C(=O)C1Cc1ccccc1` (stereo not drawn), the Potency is 2 µM (active).

Take `Cc1c(N/N=C(\C#N)C(=O)c2ccc(Cl)cc2)c(=O)n(-c2ccccc2)n1C`: the Potency is 1.12 µM (active).

As for `CCc1sc(C(=O)Nc2nc(-c3ccccn3)cs2)cc1C`, the Potency was 8.91 µM (active).

On to `Cc1ccn2c(Nc3ccccc3C)c(-c3ccccn3)nc2c1`, for which the Potency was 3.55 µM (active).

On to `O=C(N/N=C/c1ccc(O)cc1O)/C(=C/c1ccccc1)CCO`, for which the Potency was 0.794 µM (active).

`CCc1ccc(N2CC(C(=O)N/N=C/c3cc([N+](=O)[O-])ccc3O)CC2=O)cc1` (stereo not drawn): the Potency was 25.1 µM (active).

Take `O=C1/C(=C/c2ccncc2)CCC/C1=C\c1ccncc1`: the Potency is 5.62 µM (active).

Consider `O=C(NCc1ccccc1C(F)(F)F)c1cccc2c1C(=O)c1ccc(N3CCC(N4CCCCC4)CC3)cc1S2(=O)=O`, for which the Potency was 3.16 µM (active).

Consider `Cc1cc(N2CCN(C)CC2)ccc1NC(=O)c1ccc(-c2ccc(Cl)cc2)o1`, for which the Potency was 14.1 µM (active).

As for `COc1ccc2[nH]c3c(N4CCC(O)(c5cccc(C(F)(F)F)c5)CC4)ncnc3c2c1`, the Potency is 2.82 µM (active).

Take `FC(F)(F)c1cc(-c2ccccn2)nc2cc(-c3ccccc3)nn12`: the “activity change, negative = inhibition” value was -7.24% [at 57.5 µM].

Consider `CCCCOC(=O)/C=C\C(=O)NC(N)=O`, for which the Potency was 17.8 µM (active).

`Cc1ccc(S(=O)(=O)Nc2cccc3cccnc23)cc1`: the Potency was 8.91 µM (active).

In the case of `Nc1nc(N)c2cc(Sc3ccc4ccccc4c3)ccc2n1`, the Potency is 28.2 µM (active).

On to `CCN(CC)S(=O)(=O)c1cc(NC(=O)C2CCN(c3ncnc4sc(C)c(C)c34)CC2)ccc1Cl`, for which the Potency was 3.55 µM (active).

`COc1cccc(/C=N/Nc2ncnc3c2ncn3Cc2ccccc2)c1O`: the Potency was 0.708 µM (active).

With `COc1cc([N+](=O)[O-])cc(/C=N/NC(=O)c2ccc(NC(=O)c3ccc(C)cc3)cc2)c1O`, the Potency was 1.41 µM (active).

`Cc1cc(Br)c(OCc2ccc(C(=O)N/N=C3\CC4CC=CC34)cc2)c(Br)c1` (stereo not drawn): the Potency is 28.2 µM (active).

Consider `C(=N\Nc1ccc2nncn2n1)/c1ccccn1`, for which the Potency is 17.8 µM (active).

For the molecule `CCn1c(C)nc2cc(C(=O)N/N=C(\C)c3ccc(OC)cc3O)ccc21`, the Potency was 15.8 µM (active).

For `Cc1ccc2c(c1)C1CN(C)CCC1N2C(=S)NC(=O)c1ccc(Br)cc1` (stereo not drawn), the “activity change, negative = inhibition” value is -21.5%.

With `Cc1nc(SCC(=O)Nc2ccc(S(=O)(=O)N3CCOCC3)cc2)c2c(C)c(C)sc2n1`, the Potency was 3.98 µM (active).

Turning to `OCCN1CCN(C(=S)c2ccc(-c3ccccc3)cc2)CC1`, the Potency is 1.78 µM (active).

As for `O=c1c(O)c(-c2ccccc2)oc2ccccc12`, the “activity change, negative = inhibition” value was -8.49%.

Turning to `Cc1ccccc1N=Nc1ccc(O)c2ncccc12`, the Potency was 1.41 µM (active).

For the molecule `COc1ccc(C(=O)C=CNNC(=O)c2ccc(Cl)cc2)cc1`, the Potency is 14.1 µM (active).

On to `C/C(=N\NC(=O)Cc1ccc(Cl)cc1)c1ccccc1O`, for which the Potency was 14.1 µM (active).

With `COc1ccc(-c2csc(N(CCCN3CCOCC3)C(=O)c3ccco3)n2)cc1`, the Potency was 3.16 µM (active).

Consider `CCn1c2ccccc2c2cc(/C=N/NC(=O)c3ccncc3)ccc21`, for which the Potency was 1.41 µM (active).

Consider `COc1ccc(F)cc1-c1cc(NC=O)c2ncc(-c3cccc(C(=O)N(C)C)c3)n2c1`, for which the Potency is 3.55 µM (active).

For the molecule `Cc1cc(N/N=C/c2ccccc2[N+](=O)[O-])nc(-n2nc(C)cc2C)n1`, the Potency is 3.16 µM (active).

Source of the values: PubChem BioAssay AID1745848 (National Center for Advancing Translational Sciences (NCATS), 2022).
